According to PubChem BioAssay AID1041 (National Center for Advancing Translational Sciences (NCATS), 2008):
Values without a mark were called inactive. The source made the active and inactive calls.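 How the source made its calls: active means compound lifting p16 RNA above DMSO-treated cells by a clear fold change, a shift of a few PCR cycles; inactive means the rest, including any drop in level.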

assay: p16 Derepression/Induction Secondary Assay for qHTS Assay for Epigenetic Modulators; details: H358 cells, p16 mRNA RT-qPCR, 72 h; hits give high values
Excerpt: NIH Molecular Libraries Screening Centers Network [MLSCN] NIH Chemical Genomics Center [NCGC] MLSCN Grant: 1 X01 MH079860-01 Assay Provider: Elisabeth D. Martinez, University of Texas SW Medical Center NCGC Assay Overview: This secondary assay characterizes selected actives identified in the qHTS of the Locus Derepression (LDR) assay (PubChem AID 597). The LDR assay detects the derepression of a GFP reporter that is stably integrated in a region of the genome of murine c127i mammary cells that is presumably silenced. Compounds that cause derepression of the locus to express GFP are identified by enumerating GFP positive cells using a laser-scanning microplate cytometer. Selected LDR actives were assayed for the induction of p16 gene expression, a gene silenced by dense methylation of its promoter. Treatment of cells with DNA methyltransferase inhibitors like 5-azadeoxycytidine induce p16 gene expression. Compounds active in this assay may affect components involved in DNA methylation or gene transcription.
NCGC Assay Protocol Summary Exponentially growing H358 non-small cell lung cancer cells were treated daily with fresh media containing the indicated concentrations of compounds for 72 hr. Cellular RNA was extracted, quantified, DNAse treated and reverse transcribed. The resulting cDNA was amplified in TaqMan real time quantitative PCR assays (Applied Biosystems) containing validated primers specific for p16 (Hs00233365_m1). Reactions were performed on an ABI Prism 7900HT, with an initial 2 min preincubation at 50 C, followed by 10 min at 95 C and then 40 cycles of 95 C for 15 seconds and 60 C for 1 min. GAPDH and 18S ribosomal RNA were used as references. Gene expression was measured by fold-induction over control DMSO-treated samples (36-37 average cycle time). Increases corresponded to at least 2-3 cycle time differences over DMSO controls, which were in the measurable range. Decreases in expression were considered insignificant as measurement of the DMSO samples were at the low limit of detection. Reactions were run in triplicate and error bars represent standard deviations. For further details, see R.L. Johnson, W. Huang, A. Jadhav, C.P. Austin, J. Inglese, E.D. Martinez, A Quantitative High-Throughput Screen Identifies Potential Epigenetic Modulators of Gene Expression, Analytical Biochemistry (2007), doi: 10.1016/j.ab.2007.12.028

| Compound | fold change |
| --- | --- |
| CN1CCN(Cc2cc(Cl)c3cccnc3c2O)CC1 | 1 |
| CCN1CSC(=S)N(CC)C1 | 1 |
| CC(C)C(=O)NC(c1ccco1)c1ccc2cccnc2c1O (configuration not stated) | 1 |
| CC(/C=C/C(=O)NO)=C\[C@@H](C)C(=O)c1ccc(N(C)C)cc1 | 1 |
| COc1ccc(C(NC(=O)C(C)C)c2ccc3cccnc3c2O)cc1 (configuration not stated) | 1 |
| CN(C)C(=O)CSc1cccc2cccnc12 | 0.4 |
| CC(C)C(=O)NC(c1ccco1)c1cc([N+](=O)[O-])c2cccnc2c1O (configuration not stated) | 2 |
| O=Nc1ccc(O)c2ncccc12 | 2 |
| O=C(CSc1cccc2cccnc12)NCc1ccccc1 | 1 |
| O=C(CSc1cccc2cccnc12)N1CCCC1 | 1 |
| CC(C)C(=O)NC(c1ccc(N(C)C)cc1)c1ccc2cccnc2c1O (configuration not stated) | 0.4 |
| Nc1ncn([C@H]2C[C@H](O)[C@@H](CO)O2)c(=O)n1 | 351 (active) |
